# In article PMC8384837, “Expanding the binding specificity for RNA recognition by a PUF domain”:
# Changes are numbered by the printed parent chain.
# Legend:
# Test in all cases: yeast three-hybrid, YBZ-1, SC-Leu-His + 0.5 mM 3-AT, 4 days
# Conditions in all cases: tags: N-Gal4 AD-HA kept; label: inside an RPR1-promoter hybrid RNA with tandem MS2 sites; ssRNA
# PUM1 PUF domain R5-RSI = PUM1 PUF domain R5-RSI (Homo sapiens, UniProt Q14671 828-1176, C1007R;R1008S;Q1011I)
# Summary of the method: (§1)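 The interaction score is the logarithmic change in variant frequency from input to selection. It uses log2, with a pseudocount of 1 for absent variants, and frequencies came from PCR-amplified, Illumina-sequenced repeat regions. The libraries were Pumilio-1 PUF domains randomized at the three base-contacting residues per repeat, co-expressed with matching RNA elements in strain YBZ-1 (LexA–MS2 coat fusion, HIS3 reporter). Plating lasted four days on SC-Leu (input) or SC-Leu-His + 0.5 mM 3-AT (selection).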
# PUM1 PUF domain R1-TSR = PUM1 PUF domain R1-TSR (Homo sapiens, UniProt Q14671 828-1176, S863T;R864S;Q867R)
# Summary of the method: as §1
# PUM1 PUF domain R1-QLD = PUM1 PUF domain R1-QLD (Homo sapiens, UniProt Q14671 828-1176, S863Q;R864L;Q867D)
# Summary of the method: as §1
# PUM1 PUF domain R1-RTE = PUM1 PUF domain R1-RTE (Homo sapiens, UniProt Q14671 828-1176, S863R;R864T;Q867E)
# Summary of the method: as §1
# PUM1 PUF domain R4-MPG = PUM1 PUF domain R4-MPG (Homo sapiens, UniProt Q14671 828-1176, N971M;H972P;Q975G)
# Summary of the method: as §1
# PUM1 PUF domain R8-LRR = PUM1 PUF domain R8-LRR (Homo sapiens, UniProt Q14671 828-1176, N1122L;Y1123R;Q1126R)
# Summary of the method: as §1
# PUM1 PUF domain R8-RPR = PUM1 PUF domain R8-RPR (Homo sapiens, UniProt Q14671 828-1176, N1122R;Y1123P;Q1126R)
# Summary of the method: as §1
# PUM1 PUF domain R8-GYK = PUM1 PUF domain R8-GYK (Homo sapiens, UniProt Q14671 828-1176, N1122G;Q1126K)
# Summary of the method: as §1
# PUM1 PUF domain R2-GWD = PUM1 PUF domain R2-GWD (Homo sapiens, UniProt Q14671 828-1176, N899G;Y900W;Q903D)
# Summary of the method: as §1
# PUM1 PUF domain R2-LWM = PUM1 PUF domain R2-LWM (Homo sapiens, UniProt Q14671 828-1176, N899L;Y900W;Q903M)
# Summary of the method: as §1
# PUM1 PUF domain R4-VWK = PUM1 PUF domain R4-VWK (Homo sapiens, UniProt Q14671 828-1176, N971V;H972W;Q975K)
# Summary of the method: as §1
# PUM1 PUF domain R5-WWA = PUM1 PUF domain R5-WWA (Homo sapiens, UniProt Q14671 828-1176, C1007W;R1008W;Q1011A)
# Summary of the method: as §1
# PUM1 PUF domain R3-LYG = PUM1 PUF domain R3-LYG (Homo sapiens, UniProt Q14671 828-1176, C935L;R936Y;Q939G)
# Summary of the method: as §1
# PUM1 PUF domain R3-RSC = PUM1 PUF domain R3-RSC (Homo sapiens, UniProt Q14671 828-1176, C935R;R936S;Q939C)
# Summary of the method: as §1
# PUM1 PUF domain R6-SWH = target: T1, PUM1 PUF domain R6-SWH (Homo sapiens, UniProt Q14671 828-1176, N1043S;Y1044W;Q1047H)
# T1 sequence: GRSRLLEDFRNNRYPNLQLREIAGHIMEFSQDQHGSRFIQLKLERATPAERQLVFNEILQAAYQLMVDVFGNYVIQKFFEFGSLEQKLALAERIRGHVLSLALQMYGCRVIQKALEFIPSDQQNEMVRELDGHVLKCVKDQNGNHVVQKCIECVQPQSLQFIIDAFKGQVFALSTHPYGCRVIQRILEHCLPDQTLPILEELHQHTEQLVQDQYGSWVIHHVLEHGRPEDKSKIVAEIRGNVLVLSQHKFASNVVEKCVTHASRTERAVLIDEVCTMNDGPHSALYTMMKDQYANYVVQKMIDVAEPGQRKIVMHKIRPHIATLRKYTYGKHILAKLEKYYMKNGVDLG
# Summary of the method: as §1
# PUM1 PUF domain R6-WYG = target: T2, PUM1 PUF domain R6-WYG (Homo sapiens, UniProt Q14671 828-1176, N1043W;Q1047G)
# T2 sequence: T1 sequence with S216W, W217Y, H220G
# Summary of the method: as §1
# PUM1 PUF domain R8-KHS = PUM1 PUF domain R8-KHS (Homo sapiens, UniProt Q14671 828-1176, N1122K;Y1123H;Q1126S)
# Summary of the method: as §1
# PUM1 PUF domain R6-HFW = target: T3, PUM1 PUF domain R6-HFW (Homo sapiens, UniProt Q14671 828-1176, N1043H;Y1044F;Q1047W)
# T3 sequence: T1 sequence with S216H, W217F, H220W
# Summary of the method: as §1
# PUM1 PUF domain R6-RHG = target: T4, PUM1 PUF domain R6-RHG (Homo sapiens, UniProt Q14671 828-1176, N1043R;Y1044H;Q1047G)
# T4 sequence: T1 sequence with S216R, W217H, H220G
# Summary of the method: as §1
# PUM1 PUF domain R3-MSN = PUM1 PUF domain R3-MSN (Homo sapiens, UniProt Q14671 828-1176, C935M;R936S;Q939N)
# Summary of the method: as §1
sequence,measurement,setting,value
GGCUAGAACUAGUGGAUCCCCCGGCGCCCGGCGGCUCGAGCCCGGGUAAGUGUCAAUAGUCUGCAUGCCGCCGGGCGCCAUGCCUGCAGGUCGACUCUAGAAAACAUG,binding signal,PUM1 PUF domain R5-RSI,2.24 log2 enrichment (interaction score)
GGCUAGAACUAGUGGAUCCCCCGGCGCCCGGCGGCUCGAGCCCGGGUAAGUGUAAAUUGUCUGCAUGCCGCCGGGCGCCAUGCCUGCAGGUCGACUCUAGAAAACAUG,binding signal,PUM1 PUF domain R1-TSR,0.81 log2 enrichment (interaction score)
same,binding signal,PUM1 PUF domain R1-QLD,4.86 log2 enrichment (interaction score)
same,binding signal,PUM1 PUF domain R1-RTE,2.65 log2 enrichment (interaction score)
GGCUAGAACUAGUGGAUCCCCCGGCGCCCGGCGGCUCGAGCCCGGGUAAGUGUUAAUAGUCUGCAUGCCGCCGGGCGCCAUGCCUGCAGGUCGACUCUAGAAAACAUG,binding signal,PUM1 PUF domain R5-RSI,3 log2 enrichment (interaction score)
GGCUAGAACUAGUGGAUCCCCCGGCGCCCGGCGGCUCGAGCCCGGGUAAGUGUAUAUAGUCUGCAUGCCGCCGGGCGCCAUGCCUGCAGGUCGACUCUAGAAAACAUG,binding signal,PUM1 PUF domain R4-MPG,2.39 log2 enrichment (interaction score)
GGCUAGAACUAGUGGAUCCCCCGGCGCCCGGCGGCUCGAGCCCGGGUAAGUGUAAAUGGUCUGCAUGCCGCCGGGCGCCAUGCCUGCAGGUCGACUCUAGAAAACAUG,binding signal,PUM1 PUF domain R1-RTE,0.93 log2 enrichment (interaction score)
GGCUAGAACUAGUGGAUCCCCCGGCGCCCGGCGGCUCGAGCCCGGGUAAGCGUAAAUAGUCUGCAUGCCGCCGGGCGCCAUGCCUGCAGGUCGACUCUAGAAAACAUG,binding signal,PUM1 PUF domain R8-LRR,3.25 log2 enrichment (interaction score)
same,binding signal,PUM1 PUF domain R8-RPR,2.38 log2 enrichment (interaction score)
same,binding signal,PUM1 PUF domain R8-GYK,4.76 log2 enrichment (interaction score)
GGCUAGAACUAGUGGAUCCCCCGGCGCCCGGCGGCUCGAGCCCGGGUAAGUGUAAAGAGUCUGCAUGCCGCCGGGCGCCAUGCCUGCAGGUCGACUCUAGAAAACAUG,binding signal,PUM1 PUF domain R2-GWD,10.1 log2 enrichment (interaction score)
GGCUAGAACUAGUGGAUCCCCCGGCGCCCGGCGGCUCGAGCCCGGGUAAGUGUAAAAAGUCUGCAUGCCGCCGGGCGCCAUGCCUGCAGGUCGACUCUAGAAAACAUG,binding signal,PUM1 PUF domain R2-GWD,3.74 log2 enrichment (interaction score)
same,binding signal,PUM1 PUF domain R2-LWM,7 log2 enrichment (interaction score)
GGCUAGAACUAGUGGAUCCCCCGGCGCCCGGCGGCUCGAGCCCGGGUAAGUGUACAUAGUCUGCAUGCCGCCGGGCGCCAUGCCUGCAGGUCGACUCUAGAAAACAUG,binding signal,PUM1 PUF domain R4-MPG,2.9 log2 enrichment (interaction score)
same,binding signal,PUM1 PUF domain R4-VWK,5.63 log2 enrichment (interaction score)
GGCUAGAACUAGUGGAUCCCCCGGCGCCCGGCGGCUCGAGCCCGGGUAAGUGUGAAUAGUCUGCAUGCCGCCGGGCGCCAUGCCUGCAGGUCGACUCUAGAAAACAUG,binding signal,PUM1 PUF domain R5-WWA,2.58 log2 enrichment (interaction score)
GGCUAGAACUAGUGGAUCCCCCGGCGCCCGGCGGCUCGAGCCCGGGUAAGUGUAAUUAGUCUGCAUGCCGCCGGGCGCCAUGCCUGCAGGUCGACUCUAGAAAACAUG,binding signal,PUM1 PUF domain R3-LYG,4.62 log2 enrichment (interaction score)
same,binding signal,PUM1 PUF domain R3-RSC,3.04 log2 enrichment (interaction score)
GGCUAGAACUAGUGGAUCCCCCGGCGCCCGGCGGCUCGAGCCCGGGUAAGUGUAAAUCGUCUGCAUGCCGCCGGGCGCCAUGCCUGCAGGUCGACUCUAGAAAACAUG,binding signal,PUM1 PUF domain R1-TSR,2.68 log2 enrichment (interaction score)
GGCUAGAACUAGUGGAUCCCCCGGCGCCCGGCGGCUCGAGCCCGGGUAAGUGAAAAUAGUCUGCAUGCCGCCGGGCGCCAUGCCUGCAGGUCGACUCUAGAAAACAUG,binding signal,PUM1 PUF domain R6-SWH,2.64 log2 enrichment (interaction score)
GGCUAGAACUAGUGGAUCCCCCGGCGCCCGGCGGCUCGAGCCCGGGUAAGUGUAAAUAGUCUGCAUGCCGCCGGGCGCCAUGCCUGCAGGUCGACUCUAGAAAACAUG,binding signal,PUM1 PUF domain R6-WYG,3.19 log2 enrichment (interaction score)
same,binding signal,PUM1 PUF domain R2-GWD,1.77 log2 enrichment (interaction score)
same,binding signal,PUM1 PUF domain R3-LYG,2.65 log2 enrichment (interaction score)
same,binding signal,PUM1 PUF domain R8-KHS,4.58 log2 enrichment (interaction score)
same,binding signal,PUM1 PUF domain R6-HFW,3.2 log2 enrichment (interaction score)
same,binding signal,PUM1 PUF domain R8-LRR,2.35 log2 enrichment (interaction score)
same,binding signal,PUM1 PUF domain R6-RHG,2.33 log2 enrichment (interaction score)
GGCUAGAACUAGUGGAUCCCCCGGCGCCCGGCGGCUCGAGCCCGGGUAAGUGUAAGUAGUCUGCAUGCCGCCGGGCGCCAUGCCUGCAGGUCGACUCUAGAAAACAUG,binding signal,PUM1 PUF domain R3-LYG,6.19 log2 enrichment (interaction score)
same,binding signal,PUM1 PUF domain R3-MSN,2.68 log2 enrichment (interaction score)
